Results from the supplement of paper PMC10981050.
Where “and” joins values, the source holds several entries; their conditions need not be identical. Equal entries are not always repeated. Structures can show the parent of a compound that is named as a salt.

How the values were obtained:
Assay in all cases: cell viability relative to vehicle control; higher = less cytotoxic
Settings in all cases: 10 µM
K562 = system: K562
Method in brief: (§1)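 Each screen used CRISPR-edited mutant and wild-type clones from four leukaemia lines. Compounds were acoustically dispensed at a single 10 µM dose, and CellTiter-Glo luminescence was read after 48 h with the supernatant first removed. Viability was analysed in Genedata Screener and given as percent of the on-plate vehicle control.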

MARIMO = system: MARIMO
Method in brief: as §1

MOLM14 = system: MOLM14
Method in brief: as §1

OCI-AML2 = system: OCI-AML2
Method in brief: as §1

| Structure (SMILES) | cell viability (K562; SRSF2 genotype: SRSF2 P95H/wt) | cell viability (K562; SRSF2 genotype: SRSF2 wt/wt) [%] | cell viability (MARIMO; SRSF2 genotype: SRSF2 P95H/wt) [%] | cell viability (MARIMO; SRSF2 genotype: SRSF2 wt/wt) [%] | cell viability (MOLM14; SRSF2 genotype: SRSF2 P95H/wt) [%] | cell viability (MOLM14; SRSF2 genotype: SRSF2 wt/wt) [%] | cell viability (OCI-AML2; SRSF2 genotype: P95H/wt) [%] | cell viability (OCI-AML2; SRSF2 genotype: wt/wt) [%] |
| --- | --- | --- | --- | --- | --- | --- | --- | --- |
| CC1(C)CC[C@]2(C(=O)O)CC[C@]3(C)C(=CC[C@@H]4[C@@]5(C)C[C@@H](O)[C@H](O)C(C)(C)[C@@H]5CC[C@]43C)[C@@H]2C1 [Maslinic acid] | 84.2% and 80.1% | 84.5 | 91.3 | 108 | 90.7 | 86.9 | 77 | 82.2 |
| C=C[C@]1(C)C[C@@H](OC(=O)CSC(C)(C)CNC(=O)[C@H](N)C(C)C)[C@]2(C)[C@H](C)CC[C@]3(CCC(=O)[C@H]32)[C@@H](C)[C@@H]1O [Valnemulin HCl] | 83.2% and 84.6% | 75.3 | 74 | 74.9 | 80.8 | 80 | 60.7 | 65.5 |
| Cc1cc(O)c(-c2ccc([C@@H](C)CN)cc2)c2c1[nH]c(=O)c1sccc12 [OTS514 hydrochloride] | 19.6% and 29.6% | 21.7 | 3.37 | 1.35 | 0.27 | 0.16 | 0.39 | 8.87 |
| COc1ccc(Cl)c(Nc2nc3ccccc3nc2NS(=O)(=O)c2cccc(NC(=O)C(C)(C)N)c2)c1 [Pilaralisib (XL147)] | 87.3% and 96.2% | 84 | 68.6 | 66 | 59.3 | 55 | 52.3 | 54.6 |
| Cc1n[nH]c2ncc(C(=O)N3CCC[C@H]3c3ccc(Cl)cc3)cc12 | 101% and 98.5% | 99.8 | 101 | 128 | 88.8 | 105 | 91.4 | 92.8 |
| O=c1ccc2ccc(OCCCCN3CCN(c4cccc5sccc45)CC3)cc2[nH]1 [Brexpiprazole] | 37.4% and 28.9% | 60.1 | 43.1 | 39.2 | 33 | 23.4 | 15.4 | 21.6 |
| COc1cc2c(c(OC)c1OC)-c1c(cc3c(c1OC)OCO3)C[C@H](C)[C@](C)(O)[C@H]2OC(=O)c1ccccc1 [Schisantherin A] | 102% and 111% | 97.5 | 89.3 | 102 | 100 | 102 | 106 | 102 |
| CN1c2cc(O)c(N=NC(N)=O)cc2CC1S(=O)(=O)O (stereo not drawn) [Carbazochrome sodium sulfonate] | 99.4% and 97% | 95.2 | 92.7 | 98.7 | 97 | 99.3 | 99.1 | 106 |
| Cc1ccc(NC(=O)Nc2cc(C(F)(F)F)ccc2F)cc1Nc1ccc2c(c1)NC(=O)/C2=C\c1ccc[nH]1 | 75.2% and 70.9% | 62.1 | 84.4 | 92.2 | 86.5 | 94.4 | 74.4 | 70.1 |
| N#Cc1ccc(COC[C@H]2O[C@@H](n3c(NCc4ccc(Cl)c(Cl)c4)nc4c(N)ncnc43)[C@H](O)[C@@H]2O)cc1 | 52% and 62.8% | 45.7 | 32.5 | 35.6 | 26 | 14.3 | 35.1 | 34.8 |
| CCN1C(=O)CNc2ncc(-c3ccc(-c4nc[nH]n4)nc3C)nc21 | 13.8% and 18.5% | 23.9 | 27.5 | 27.6 | 9.85 | 11.8 | 8.07 | 16.1 |
| N#CC(=Cc1ccc(O)c(O)c1)C(=O)NCc1ccccc1 [AG-490 (Tyrphostin B42)] | 101% and 99.8% | 91 | 78.5 | 92.8 | 95.9 | 103 | 90.4 | 93.7 |
| Cc1cccc(C)c1NC(=O)C1CCCCN1C (stereo not drawn) [Mepivacaine HCl] | 105% and 102% | 111 | 106 | 95.3 | 96.5 | 102 | 108 | 99 |
| NCCc1ccc(O)c(O)c1 [Dopamine hydrochloride (Inotropin)] | 89% and 91.3% | 93.1 | 88.6 | 103 | 80.9 | 100 | 99.9 | 105 |
| CCCCC1=NC2(CCCC2)C(=O)N1Cc1ccc(-c2ccccc2-c2nnn[nH]2)cc1 [Irbesartan (Avapro)] | 85.5% and 88.8% | 86.3 | 88.7 | 101 | 90 | 85.5 | 95.7 | 94.1 |
| COc1cc(Nc2ncc3c(n2)-c2ccc(Cl)cc2C(c2c(F)cccc2OC)=NC3)ccc1C(=O)O [MLN8237 (Alisertib)] | 46.2% and 63.8% | 60 | 87.3 | 108 | 30.6 | 17.7 | 43.5 | 44.5 |
| CCCCCCCCCCCCCCCCO [1-Hexadecanol] | 102% and 92.5% | 98.6 | 100 | 109 | 101 | 103 | 94.5 | 116 |
| Cc1ccc(O)c(O)c1 [4-Methylcatechol] | 94.8% and 90.4% | 98.3 | 61.1 | 89.5 | 75.4 | 85.3 | 94 | 90.9 |

| Structure (SMILES) | cell viability (K562; SRSF2 genotype: SRSF2 P95H/wt) | cell viability (K562; SRSF2 genotype: SRSF2 wt/wt) [%] | cell viability (MARIMO; SRSF2 genotype: SRSF2 P95H/wt) [%] | cell viability (MARIMO; SRSF2 genotype: SRSF2 wt/wt) [%] | cell viability (MOLM14; SRSF2 genotype: SRSF2 P95H/wt) [%] | cell viability (MOLM14; SRSF2 genotype: SRSF2 wt/wt) [%] | cell viability (OCI-AML2; SRSF2 genotype: P95H/wt) [%] | cell viability (OCI-AML2; SRSF2 genotype: wt/wt) [%] |
| --- | --- | --- | --- | --- | --- | --- | --- | --- |
| OCc1ccc(O[C@@H]2O[C@H](CO)[C@@H](O)[C@H](O)[C@H]2O)cc1 [Gastrodin (Gastrodine)] | 102% and 101% | 99.8 | 107 | 101 | 105 | 104 | 104 | 98.3 |
| CCCN(CCC)C(=O)C1=Cc2ccc(-c3ccc(C(=O)N4CCCC4)cc3)cc2N=C(N)C1 [Motolimod (VTX-2337)] | 34.5% and 40.5% | 38.8 | 33.2 | 25.7 | 26.5 | 31 | 21.7 | 29 |
| O=C1O[C@H]2[C@@H]3OC(=O)c4cc(O)c(O)c(O)c4-c4c(cc(O)c(O)c4O)C(=O)OC[C@H]2O[C@@H](OC(=O)c2cc(O)c(O)c(O)c2)[C@@H]3OC(=O)c2cc(O)c(O)c3c2[C@@H]2C1=CC(=O)[C@](O)(O3)C2(O)O [Geraniin] | 94.9% and 95.9% | 103 | 97.3 | 86 | 106 | 97.7 | 96.1 | 92.1 |
| C[C@H](CC[C@@H](O[C@@H]1O[C@H](CO[C@@H]2O[C@H](CO)[C@@H](O)[C@H](O)[C@H]2O)[C@@H](O)[C@H](O)[C@H]1O[C@@H]1O[C@H](CO)[C@@H](O)[C@H](O)[C@H]1O)C(C)(C)O)[C@H]1CC[C@@]2(C)[C@@H]3CC=C4[C@@H](CC[C@H](O[C@@H]5O[C@H](CO[C@@H]6O[C@H](CO)[C@@H](O)[C@H](O)[C@H]6O)[C@@H](O)[C@H](O)[C@H]5O)C4(C)C)[C@]3(C)[C@H](O)C[C@]12C [Mogroside V] | 94.9% and 96.3% | 101 | 92.7 | 104 | 104 | 104 | 103 | 97.7 |
| Cc1cn(CCN2CCN(c3ccccc3-c3cc(C#N)cc(C(=O)NCCCN4CCCC4)c3)CC2)c2ccccc12 | 0.16% and 0.18% | 0.16 | 0.17 | 0.22 | 0.12 | 0.12 | 0.03 | 0.1 |
| COc1ncc(-c2cc(-c3ncc(CN4C[C@@H](C)O[C@@H](C)C4)o3)c3cn[nH]c3c2)cc1NS(C)(=O)=O | 53.5% and 58.5% | 61.2 | 42.6 | 37.1 | 23.5 | 27.3 | 13.1 | 25.8 |
| O=c1[nH]cnc2[nH]ncc12 [Allopurinol Sodium (Aloprim)] | 90.9% and 86.7% | 90.5 | 89.1 | 93.1 | 86.6 | 91 | 90.6 | 95.1 |
| CCC[C@@H]1C[C@@H](C(=O)N[C@@H]([C@H]2O[C@H](SC)[C@H](O)[C@@H](O)[C@H]2O)[C@H](C)Cl)N(C)C1 [Clindamycin HCl] | 91.2% and 108% | 102 | 94.1 | 99.9 | 96.5 | 108 | 83.9 | 85.3 |
| CN(CCOc1ccc(CC2SC(=O)NC2=O)cc1)c1ccccn1 (stereo not drawn) [Rosiglitazone maleate] | 98.8% and 97.5% | 96 | 102 | 110 | 101 | 103 | 91.5 | 107 |
| Nc1ncnc2c1nc(Br)n2[C@@H]1O[C@@H]2COP(=O)(O)O[C@H]2[C@H]1O [8-Bromo-cAMP] | 66.5% and 72.5% | 66.5 | 86.2 | 96.1 | 65.9 | 60 | 79.8 | 93.2 |
| O=C1CCc2ccccc2O1 [Dihydrocoumarin] | 95.7% and 98.2% | 94.4 | 94.5 | 105 | 105 | 102 | 93.6 | 100 |
| Cc1cnc(Nc2ccc(N3CCN(C)CC3)cc2)nc1Nc1cccc(S(=O)(=O)NC(C)(C)C)c1 | 0.99% and 2.2% | 2.6 | 17.1 | 16.1 | 0.12 | 0.18 | 0.19 | 2.96 |
| O=CO [Formate] | 101% and 91.4% | 99 | 97.5 | 104 | 102 | 106 | 96.7 | 96 |
| CN(Cc1ccc(C(C)(C)C)cc1)Cc1cccc2ccccc12 [Butenafine HCl] | 97% and 102% | 91.6 | 84.1 | 105 | 93.4 | 98 | 85.5 | 101 |
| CC(=O)OCCc1ccc(O)c(O)c1 [Hydroxytyrosol Acetate] | 93.5% and 95.4% | 104 | 85.5 | 98.6 | 95.7 | 103 | 108 | 110 |
| Clc1ccc(COC(Cn2ccnc2)c2ccc(Cl)cc2Cl)cc1 (stereo not drawn) [Econazole nitrate (Spectazole)] | 67.2% and 76.7% | 70.1 | 64.3 | 71 | 58.2 | 73 | 57.8 | 52.4 |
| COc1cc(OC)c(/C=C/S(=O)(=O)Cc2ccc(OC)c(NCC(=O)O)c2)c(OC)c1 | 16.5% and 39% | 35.6 | 5.99 | 9.46 | 0.51 | 0.74 | 1.32 | 2.98 |
| CC(=O)OCC1=C(C(=O)O)N2C(=O)[C@@H](NC(=O)CSc3ccncc3)[C@H]2SC1 [cephapirin sodium] | 102% and 105% | 105 | 106 | 107 | 99.5 | 105 | 117 | 101 |
